Reference: publication PMC4552634, “A New Set of Chemical Starting Points with Plasmodium falciparum Transmission-Blocking Potential for Antimalarial Drug Discovery” (PLoS ONE, 2015)
Hit rate of the full screen: of about 13,000 compounds, about 3,200 (25%) showed an effect of 50% or more. This is one part of the list.

Each molecule was assayed on P. falciparum stage V gametocytes. Settings: 48 h, 5 µM; inhibitor.
Design: BacTiter-Glo ATP luminescence viability of purified stage V gametocytes in 384-well plates, per cent inhibition versus DMSO
`COc1ccc2nccc(N3CCN(CCNCc4ccc5c(n4)NC(=O)CO5)CC3)c2n1` [TCMDC-141968] was tested, and the “% Inhibition” value was 1.504%. `CCCc1cc(N2CCC(N3CCCC3)CC2)nc(Nc2ccc(OC)cc2)n1` [TCMDC-132387] was tested, and the “% Inhibition” value was 2.102%. For `Cc1cc(NC(=O)NCCN2CCC(NS(=O)(=O)c3cccc(Br)c3)C2)c2ccccc2n1` (stereo not drawn) [TCMDC-136138], the “% Inhibition” value was 15.89%. In the case of `CC1(C)N=C(N)NC(NOCC=Cc2ccccc2)=N1` [TCMDC-131690], the “% Inhibition” value is reported as -2.035%. For `CCC(=O)c1ccc(-c2ccc(=O)n(CC(=O)N(CCN(CC)CC)Cc3ccc(-c4ccc(C(F)(F)F)cc4)cc3)n2)cc1` [TCMDC-141574], the “% Inhibition” value was 82.08%. In the case of `COc1cc2nccc(Nc3cccc(Oc4ccccc4)c3)c2cc1OC.Cl` [TCMDC-137216], the “% Inhibition” value is reported as 29.43%. In the case of `O=C(NC1CCN(CCN2CCC(c3ccccc3C(F)(F)F)CC2)CC1)c1ccc(-c2ccc(Cl)cc2)cc1` [TCMDC-138809], the “% Inhibition” value is reported as -39.81%. In the case of `CS(=O)(=O)Nc1ccc2c(C3CCN(CCC4CCN(C(=O)/C=C/c5ccc(Cl)c(Cl)c5)CC4)CC3)c[nH]c2c1` [TCMDC-139956], the “% Inhibition” value is reported as 32.42%. For `C=CCOC(=O)N1CCC(CNCc2cccc(-c3cccc(-c4nc5ccccc5[nH]4)c3)c2)C1.O=C(O)C(F)(F)F` (stereo not drawn) [TCMDC-133046], the “% Inhibition” value was -7.738%. For `O=C(Nc1cc(F)cc(F)c1)N1CCOC(CCN2CCC(c3ccccc3)CC2)(c2ccc(Cl)c(Cl)c2)C1` (centres unmarked) [TCMDC-135333], the “% Inhibition” value was 17.76%. For `Cc1cc(N[C@@H](Cc2ccccc2)C(=O)NCCc2ccccc2)nc(NCCc2ccc(F)cc2)n1` [TCMDC-134867], the “% Inhibition” value was 49.67%. `O=C(Nc1ccccc1)Nc1ccc(-c2cccc(-c3nc4ccc(C(F)(F)F)cc4[nH]3)c2)cc1` [TCMDC-133153] was tested, and the “% Inhibition” value was -37.9%. With `CN(C)CCCNc1ncnc2c1[nH]c1ccc(F)cc12` [TCMDC-125598] the “% Inhibition” value was -5.367%. For `COc1ccc(-c2cc3nc4c(c(NCCCn5ccnc5)n3n2)CCCC4)cc1` [TCMDC-124389], the “% Inhibition” value was -21.29%. `CC(C)(C)c1ccc(N2C(N)=NC(N)=NC2(C)C)cc1` [TCMDC-137713] was tested, and the “% Inhibition” value was 2.693%. With `CCC[C@@H]([C@@H](CC1CCCCC1)C(=O)N[C@@H](CCOC(=O)NCC)C(=O)Nc1nccs1)N(O)C=O` [TCMDC-138145] the “% Inhibition” value was 41.2%. In the case of `COc1ccc(CN(C)C(=O)CCNS(=O)(=O)c2ccc3c(c2)OCCCO3)cc1F` [TCMDC-125302], the “% Inhibition” value is reported as 27.77%. For `O=C(Nc1cccc(-c2cccc(-c3nc4ccccc4[nH]3)c2)c1)c1ccoc1` [TCMDC-136840], the “% Inhibition” value was 9.278%. In the case of `O=S(=O)(NCCN1CCCC1)c1ccc(-c2ccc(CNCc3ccsc3)cc2)s1` [TCMDC-132285], the “% Inhibition” value is reported as 78.64%. For `FC(F)(F)c1ccc2[nH]c(-c3ccc(-c4cccc(CNCCc5ccncc5)c4)s3)nc2c1.O=C(O)C(F)(F)F` [TCMDC-132849], the “% Inhibition” value was -1.104%. For `OC(CNCCc1ccccc1)Cn1c2ccc(Cl)cc2c2cc(Cl)ccc21` (centres unmarked) [TCMDC-124135], the “% Inhibition” value was 17.2%. In the case of `COCCNCc1ccc(-c2ccc(CN(C(=O)Nc3ccccc3)C3CCN(Cc4ccccc4)CC3)cc2)cc1` [TCMDC-140600], the “% Inhibition” value is reported as 51.26%. `Cc1cccc(C)c1CNc1ccnc2ccccc12` [TCMDC-132169] was tested, and the “% Inhibition” value was -38.56%. In the case of `CCOc1cc(C(=O)Nc2ccccc2N2CCN(S(C)(=O)=O)CC2)cc(OCC)c1OCC` [TCMDC-124994], the “% Inhibition” value is reported as 1.091%. `NC(=O)c1ccc(-c2ccc3ccnc(N)c3c2)cc1` [TCMDC-133429] was tested, and the “% Inhibition” value was 50%. `CCc1c(CCNCCCCCCNCCc2ccc([N+](=O)[O-])cc2)ccc(OC)c1OC` [TCMDC-132066] was tested, and the “% Inhibition” value was 101.3%. `CS(=O)(=O)Nc1ccc(-c2cnc3[nH]cc(-c4ccc(C(=O)O)cc4)c3c2)cc1` [TCMDC-136306] was tested, and the “% Inhibition” value was 30.86%. `O=C(NCCCN1CCCC1=O)NCc1ccccc1` [TCMDC-123844] was tested, and the “% Inhibition” value was 3.062%. With `Nc1nc(N)c2c(ccc3c2ccn3Cc2ccc(-c3ccccc3)cc2)n1` [TCMDC-137813] the “% Inhibition” value was 115.8%. With `CC(C)(CN1CCCC1)CN(Cc1ccc(-c2ccc(C(F)(F)F)cc2)cc1)C(=O)Cn1c(CCc2cccc(F)c2F)nc(=O)c2ccccc21` [TCMDC-141098] the “% Inhibition” value was 107.5%. In the case of `COc1ccc2nccc(N(C)CC3(O)CCC(NCc4cc5c(cn4)OCCO5)CC3)c2n1` (centres unmarked) [TCMDC-134497], the “% Inhibition” value is reported as 30.63%. For `Cc1ccc(S(=O)(=O)NC2CCN(CCNC(=O)Nc3cc(C)nc4ccccc34)C2)cc1` (stereo not drawn) [TCMDC-136143], the “% Inhibition” value was 91.8%. `CCCc1cc(Cc2cnc(N)nc2N)ccc1OCCCCCC(=O)OCC` [TCMDC-137232] was tested, and the “% Inhibition” value was -11.7%. For `CCN(CCCN1CCCCC1)c1cc(C)nc(Nc2ccc(OC)cc2)n1` [TCMDC-132430], the “% Inhibition” value was -5.018%. With `Cc1cccc2nc(-c3cccc(-c4ccc(NC(=O)Cc5ccc[n+]([O-])c5)cc4)c3)[nH]c12` [TCMDC-136993] the “% Inhibition” value was -15.96%. With `N=C(N)c1ccc(Nc2nc(Nc3ccc(-c4ccccc4)cc3)ncc2[N+](=O)[O-])cc1` [TCMDC-136145] the “% Inhibition” value was 99.81%. For `CN(C)Cc1cccc(-c2ccc(NC(=O)c3ccc4c(=O)n(C5CCCCC5)cnc4c3)cc2)c1` [TCMDC-132367], the “% Inhibition” value was -36.18%. `CC(C(=O)NC1CCN(c2ccnc(Nc3ccc(F)cc3)n2)C1)c1ccc(Cl)cc1` (stereo not drawn) [TCMDC-133596] was tested, and the “% Inhibition” value was 19.11%. `N#Cc1ccc2c(c1)CN(CCCCNC(=O)c1ccc(-c3ccccc3)cc1)CC2` [TCMDC-139091] was tested, and the “% Inhibition” value was 8.247%. In the case of `Cc1cc(-c2cccc(CNC3CCN(C)CC3)c2)ccc1S(=O)(=O)NC1CCC1` [TCMDC-132380], the “% Inhibition” value is reported as 72.06%. In the case of `COc1ccc(-c2ccc(NC(=O)c3ccc(C#N)cc3)cc2)cc1CN1CCCN(C)CC1` [TCMDC-132517], the “% Inhibition” value is reported as 41.17%. `O=C(Cc1ccccc1)NC1(c2ccccc2)CCN(CCc2c[nH]c3ccc(F)cc23)CC1` [TCMDC-131991] was tested, and the “% Inhibition” value was 26.26%. With `O=C(/C=C/c1ccc(Cl)c(Cl)c1)NCCCCN1CCCN(C(=O)Nc2cc(Cl)cc(Cl)c2)CC1` [TCMDC-135929] the “% Inhibition” value was -18.98%. For `c1cc(CNC2CCN(CC3CCCCC3)CC2)cc(-n2ccnc2)c1` [TCMDC-141657], the “% Inhibition” value was 70.67%. `O=C(/C=C/c1ccc(Cl)c(Cl)c1)NCCCCCCN1CCN(C(=O)Nc2ccc(OC(F)F)cc2)CC1` [TCMDC-135834] was tested, and the “% Inhibition” value was -53.7%. With `Clc1ccc(CNCCCCCCCNCc2ccc(Cl)c(Cl)c2)cc1Cl` [TCMDC-138075] the “% Inhibition” value was 16.46%. In the case of `Brc1ccc(Nc2nc3ccccc3nc2Nc2ccc(Br)cc2)cc1` [TCMDC-125776], the “% Inhibition” value is reported as -38.43%. In the case of `Cn1cncc1C(=O)Nc1cccc(-c2ccc(-c3nc4ccc(C(F)(F)F)cc4[nH]3)cc2)c1` [TCMDC-137064], the “% Inhibition” value is reported as -23.15%. `Cc1oc(-c2cccc(Oc3ccccc3)c2)nc1CN(Cc1cnn(C)c1)C(C)C` [TCMDC-124609] was tested, and the “% Inhibition” value was -17.42%. In the case of `CCS(=O)(=O)c1ccc(-c2cnc3[nH]cc(-c4ccc(N)cc4)c3c2)cc1` [TCMDC-132582], the “% Inhibition” value is reported as 93.29%. In the case of `Cc1cnc(C[S+]([O-])c2nc3ccc(C(F)(F)F)cc3[nH]2)cc1OCc1ccccc1` (stereo not drawn) [TCMDC-131542], the “% Inhibition” value is reported as 10.44%. In the case of `O=C(/C=C/c1ccccc1O)N1CCC(CCN2CCC(c3c[nH]c4ccccc34)CC2)CC1` [TCMDC-139712], the “% Inhibition” value is reported as 101.8%. For `CCCCN1CCCC[C@H]1[C@@H](O)c1ccnc2ccc(OCC)cc12` [TCMDC-132037], the “% Inhibition” value was -41.99%. `COc1ccc(CNC2Cc3ccccc3C2)cc1-c1ccc(S(=O)(=O)NCCN2CCCC2)cc1` [TCMDC-132248] was tested, and the “% Inhibition” value was 107.9%. In the case of `COc1ccc(NC(=O)[C@H](CC(C)C)Nc2cc(C)nc(NCCc3ccccc3OC)n2)cc1` [TCMDC-134805], the “% Inhibition” value is reported as -9.787%. In the case of `O=C(Nc1ccc2nc(-c3ccc4nc(NC(=O)C5CCCCC5)sc4c3)[nH]c2c1)C1CCCCC1` [TCMDC-125768], the “% Inhibition” value is reported as -44.12%. For `CC(C)(C)c1ccc(NC(=O)c2ccc(CN3CCCN(Cc4cccc(F)c4)CC3)cc2)cc1` [TCMDC-136431], the “% Inhibition” value was -15.47%. For `CC(C)c1ccc(Nc2nc(NCCc3cnc[nH]3)nc(NCc3ccccc3)n2)cc1` [TCMDC-139741], the “% Inhibition” value was -6.505%. In the case of `c1csc(-c2nc(N3CCCC3)ncc2-c2ccsc2)n1` [TCMDC-125373], the “% Inhibition” value is reported as 23.84%. For `Clc1cccc(C=NNc2nc(Nc3ccccc3)nc(Nc3ccccc3)n2)c1` [TCMDC-125798], the “% Inhibition” value was 24.55%. With `CC(C)CCn1c(Sc2ccc(C#N)c([N+](=O)[O-])c2)nnc1-c1ccc(N(C)C)cc1` [TCMDC-135617] the “% Inhibition” value was 45.75%. In the case of `O=C(Nc1ccc(Cn2nc(Cl)c(N3CCCNCC3)cc2=O)cc1)c1ccc(-c2ccccc2)cc1` [TCMDC-141693], the “% Inhibition” value is reported as 29.71%.
